This is a sample that favours compounds with a hit; in the whole collection about 21% have one here.
Pf growth 96h = P. falciparum growth inhibition at 96 hours; Potency, µM (top dose mostly 28.7 µM), for inactives: at the highest dose activity change, negative = inhibition, hits mostly inhibitors; P. falciparum luciferase reporter growth, 96 h; actives 6.9% (n = 320,000); note: potency is the fitted concentration of half-maximal effect; % is set by controls: 0 for no effect and ±100 for the full control effect
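Infected RBCs, 2% Hct / 0.05% parasitemia final; luciferase-reporter P. falciparum; cpd 96 h, 37 C, 5% CO2; luciferase detection reagent; luminescence.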
Pf growth 48h = P. falciparum growth inhibition at 48 hours (one generation); actives 5.9% (n = 310,000); P. falciparum luciferase growth in erythrocytes, 48 h; Potency, µM (top dose mostly 28.7 µM), for the others: top-dose activity change, negative = inhibition, usual class: inhibitors; AID 504832; note: potency is the fitted concentration of half-maximal effect; % is set by controls: 0 for no effect and ±100 for the full control effect
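Luciferase-expressing P. falciparum in infected erythrocytes (2% hematocrit, 0.1% parasitemia final) in RPMI 1640/0.5% Albumax were exposed to compound for 48 hours at 37 C, 5% CO2; growth read as luminescence.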
AMA1 RON2 block = disrupts binding of P. falciparum AMA1 to RON2 | actives 0.2% (n = 360,000) | Potency, µM (highest dose often 58.2 µM), without a hit: at the highest dose activity change, negative = inhibition, hits mostly inhibitors | AlphaScreen AMA1-biotinylated RON2 peptide binding;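 note: potency is the fitted concentration of half-maximal effect; 0% = vehicle wells and -100% = peptide control; nearly all actives have a fitted effect of over 45% in size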
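AMA1 (3D7) with his tag at 25 nM final met compounds first, then biotinylated RON2 peptide at 25 nM; detection used donor plus acceptor beads, 10 µg/mL apiece, read by AlphaScreen after 30 min at room temperature.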
HCV inhibitor = blocks hepatitis C virus; Huh7.5.1 HCVcc-Cre infection, luciferase reporter, 44 h; Potency, µM (doses to about 41.8 µM), inactives show top-dose activity change, negative = inhibition, most hits filed as inhibitors; actives 3.4% (n = 340,000); note: potency is the fitted concentration of half-maximal effect; % is set by controls: 0 for no effect and ±100 for the full control effect
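Compounds are dispensed onto cells plated 4 h earlier at 1,000 per well, with HCVcc-Cre virus (about 0.5 moi) added next. Following 44 h of culture, luminescent signal is measured for 15 sec after 15 min with substrate at room temperature.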
Shiga inhibitor = blocks Shiga toxin action in Vero cells; Vero cells, Shiga toxin protein synthesis inhibition reporter; actives 9.2% (n = 290,000); inhibition, % at 38.7 µM; in the data active = inhibition mostly above about 28%, no sharp cut-off; inactive = mostly below about 43%; note: 0% is about no effect
CHX counter = affects cycloheximide protein synthesis inhibition readout, counter-screen. max response, %. cell reporter, cycloheximide protein synthesis inhibition counterscreen. actives 12% (n = 300,000); in the data active = max response mostly above about 13%, no sharp cut-off; inactive = mostly below about 14%; note: read at 38.3 µM for the half of the compounds with a filed dose; 0% is about no effect
The depositor's hits bear a star; ? = inconclusive; nt = no result shown; [ ] = another dose, or the depositor's remark. Unless noted, calls come from the whole dose curve; as a rule, active = well fitted curve in the direction sought with a large enough effect; inconclusive = small, poorly fitted or top-dose-only effect, or another doubt; inactive = no such curve, though single readings can be large; an effect the other way counts as inactive or inconclusive.

SMILES	Pf growth 96h	Pf growth 48h	AMA1 RON2 block	HCV inhibitor	Shiga inhibitor	CHX counter
Cc1cc(/C([O-])=C(/C(=S)Nc2ccc(F)cc2)[n+]2ccccc2)c(C)n1-c1ccc(F)cc1	?	18.6%	2.8%	14.1µM*	11.9	11.3
O=C(O)CC/C(=N/NC(=O)c1ccc(-c2ccccc2)cc1)c1ccccc1	22.6%	10.0%	30.5%	9.6%	21.5	6.3
C/C(=N\NC(=O)c1ccc(NS(=O)(=O)c2cccs2)cc1)c1ccccn1	11.7µM*	?	56.5%	?	19.0	1.5
Cc1cc(F)ccc1S(=O)(=O)Nc1ccc(C(=O)N2CCCCC2)cc1	nt	nt	-1.7%	5.2%	nt	nt
CCOC(=O)c1ccc(NC(=S)NCCc2ccc(F)cc2)cc1	8.3%	-4.8%	41.2%	11.2µM*	-5.9	-2.4
NC(=O)[C@H]1CC2(CC(c3cccc(NC(=O)COc4ccc(Cl)cc4)c3)=NO2)CN1C(=O)CC(c1ccccc1)c1ccccc1 (stereo partly specified)	?	?	-1.8%	-6.7%[8.37 µM]	3.0	0.9
CN(C)CC/C=C1\c2ccccc2Sc2cc(F)c(Cl)cc21	nt	nt	-25.7%	?	nt	nt
O=C(Cn1cnc(S(=O)(=O)N2CCCC2)c1)Nc1cccc(F)c1	?	16.5%	10.9%	-1.7%	-12.9	-7.9
CCn1cc(C(=O)N2CCc3ccccc32)c(=O)c2cc(S(=O)(=O)N3CCCC3)ccc21	11.7µM*	?	-15.4%	3.9%	-14.8	-3.1
COc1ccc(NC(=S)N2CCCN(Cc3cc(C)ccc3C)C2)cc1	?	10.4µM*	24.6%	-29.5%	-6.8	-7.3
O=C(COC(=O)C1CCCO1)Nc1cccc(C(F)(F)F)c1 (stereo unspecified)	7.38µM*	1.8%	-1.2%	-5.6%	-14.6	-2.4
O=[N+]([O-])c1ccc(N2CCc3ccccc3C2)cc1	0.0%	37.0%	-5.2%	-18.9%	nt	26.0*
OC(COC(c1ccc(F)cc1)c1ccc(F)cc1)CN1CCCC(C(F)(F)F)C1 (stereo unspecified)	?	-85.0%	?	33.2%	-3.7	-0.5
O=C(Nc1cc(S(=O)(=O)N2CCOCC2)ccc1O)c1ccc(NS(=O)(=O)c2ccc(Cl)s2)cc1	-3.1%	31.9%	-7.9%	?	-9.1	1.0
Cc1ccc(C(=O)Nc2cccc(NC(=O)CN3CCCCC3)c2)cc1	1.0%	-5.5%	-12.8%	?	nt	13.9*
COc1cc(Nc2c3ccccc3nc3ccccc23)cc(OC)c1OC	?	7.38µM*	-22.1%	?	-3.1	-0.6
CC1CCc2c(sc(NC(=O)c3ccc(N4C(=O)CCC4=O)cc3)c2C(N)=O)C1 (stereo unspecified)	?	3.5%	-2.7%	?	nt	nt
CCOC(=O)N1CCN(Cc2ccc(OCC(O)CN3CCCCC3)cc2)CC1 (stereo unspecified)	?	-8.6%	-1.7%	-16.2%	-5.5	-2.6
CC(Sc1nnc(NCc2ccccc2)s1)C(=O)Nc1ccc2c(c1)C(=O)c1ccccc1C2=O (stereo unspecified)	1.8%	39.7%	-17.5%	?	64.4*	63.0*
CN(CC(=O)Nc1ccccc1Br)C(=O)Cn1[nH]c(=O)c2ccccc2c1=O	-20.9%	14.3%	0.0%	14.0%	nt	nt
CC(NC(=O)COC(=O)c1nc(Cl)ccc1Cl)c1ccccc1 (stereo unspecified)	nt	nt	2.8%	7.0%	nt	nt
CCN1CCN(c2ccc(S(=O)(=O)N3CCOCC3)cc2NC(=O)CC(C)C)CC1	-12.4%	-1.6%	114.3%	16.3%	nt	nt
Cc1ccc(CCNC(=O)c2cccc(N3CCCC3=O)c2)cc1	-9.2%	36.7%	5.2%	-1.6%	66.0*	21.6
COC(=O)C1CCN(c2cc(=O)n(-c3ccccc3Cl)c(=O)[nH]2)CC1	18.8%	6.57µM*	-6.4%	20.1%	26.0	2.7
COc1ccc(-c2nc(C(=O)N3CCN(C)CC3)sc2-c2ccc(OC)cc2)cc1	nt	nt	nt	nt	-2.9	-10.3
SMILES	Pf growth 96h	Pf growth 48h	AMA1 RON2 block	HCV inhibitor	Shiga inhibitor	CHX counter
Cc1c(C(=O)NCc2cccs2)sc(=O)n1Cc1ccc(S(C)(=O)=O)cc1	nt	nt	-2.1%	nt	nt	nt
Cc1ccc(S(=O)(=O)N2CCOCC2)cc1NC(=O)COc1ccc2c(C)cc(=O)oc2c1	9.28µM*	?	17.7%	-3.7%	-11.5	-2.4
N#CC1=C(Nc2ccccc2Cl)SC2(CCCC2)NC1=O	nt	nt	-4.8%	nt	nt	nt
CCN1CCN(CCCN(Cc2ccco2)C(=S)Nc2cccc(Cl)c2C)CC1	-0.7%	-28.5%	9.0%	?	-4.4	-1.2
O=C(O)COc1ccc(/C=N/n2cnc3scc(-c4cccs4)c3c2=O)cc1	16.7%	1.9%	5.7%	-7.8%	-8.0	-0.8
NC(=O)[C@H]1CC2(CC(c3cccc(NC(=O)COc4ccc(Cl)cc4)c3)=NO2)CN1C(=O)c1ccc(Cl)cc1 (stereo partly specified)	?	13.1µM*	20.4%	-29.9%	15.8	7.3
COc1ccc(CCNC(=S)Nc2ccc(S(=O)(=O)Nc3ncccn3)cc2)cc1OC	-14.1%	-3.9%	-10.0%	7.6%	-1.7	-3.2
COc1cc(C2CC(=O)C3=C(C2)Nc2ncnn2C3c2cccs2)cc(OC)c1OC (stereo unspecified)	?	-27.6%	-3.2%	-0.4%	29.0	-2.2
CCOC(=O)C1=C[C@@H](c2ccccc2)N(S(=O)(=O)c2ccc(C)cc2)[C@H]1c1ccccc1Cl	nt	nt	-1.8%	nt	nt	nt
COc1ccc(Cn2cc(CN(C)C3CN(Cc4cn(Cc5ccc(OC)cc5)nn4)S(=O)(=O)C3)nn2)cc1 (stereo unspecified)	nt	nt	0.3%	nt	nt	nt
C#CCOCCOCCOCCNc1nc(N2CCN(C(=O)[C@H](Cc3ccc(O)cc3)n3cc([C@@H](N)C(C)CC)nn3)CC2)nc(N2CCN(C(=O)[C@H](Cc3cc4ccccc4[nH]3)n3cc([C@@H](N)CC(C)C)nn3)CC2)n1 (stereo partly specified)	?	2.94µM*	-28.8%	-9.6%	-13.8	-2.7
CC(C)(C)SCCNC(=O)/C=C/c1cccc([N+](=O)[O-])c1	15.9%	41.5%	0.6%	-2.4%	66.4*	25.5*
CC1(c2cnc(Nc3ccccc3)s2)CCC(=O)O1 (stereo unspecified)	46.5%	52.8%	-0.7%	-13.9%	64.1*	33.7*
Cc1ccc(NC(=O)CCNS(=O)(=O)c2ccc3c(c2)oc(=O)n3C)c(C)c1	11.7µM*	?	-2.0%	17.5%	-4.0	-4.3
Cc1cn(C2CCCO2)c(=O)nc1N (stereo unspecified)	nt	nt	?	32.3%	nt	nt
CC(=O)Nc1ccc(SCC(=O)c2cc(C)ccc2C)cc1	0.3%	-16.9%	-3.7%	-5.7%	-10.2	4.1
O=C(Nc1nnc(S(=O)(=O)N2CCOCC2)s1)c1cccc(F)c1	100.1%	61.1%	-9.4%	18.1%	30.9*	20.5*
COc1ccc(N2C(=O)c3ccccc3NC2c2ccc(OC)c(COc3ccccn3)c2)cc1 (stereo unspecified)	-66.2%	-11.3%	-7.1%	-8.1%	11.1	16.1*
O=C(Nc1cc2c(oc1=O)CCCC2=O)c1ccc(Cl)cc1	57.3%	46.9%	?	16.2%	22.6	19.7*
CCC(c1nc2ccccc2[nH]1)n1c(=O)c(-c2ccccc2)nc2ccccc21 (stereo unspecified)	nt	nt	-7.2%	nt	nt	nt
COc1ccc(Nc2ccc(OC)cc2)cc1	?	?	?	1.2%	86.6*	45.6*
C=C(C)CN=C1NN=C(c2cc(C)n(-c3ccc(C)cc3)c2C)CS1	?	?	0.0%	?	-1.5	4.9
CC(Oc1ccc(F)cc1)C(=O)N(CCC1=CCCCC1)c1c(N)n(Cc2ccccc2)c(=O)[nH]c1=O (stereo unspecified)	9.28µM*	?	4.3%	?	nt	nt
Cc1ccc(-c2nc3ccccc3o2)cc1NC(=S)NC(=O)/C=C/c1ccco1	?	0.9%	1.9%	2.8%	-6.1	14.1
CC(=NNC(=S)Nc1ccc(C)cc1)c1ccccn1	nt	nt	7.5%	?	nt	nt
